# Hits are enriched below; roughly 2.8% of the tested compounds scored in any of these assays.
# PAX8 reporter – lowers PAX8-driven luciferase in RMG-I cells; RMG-I TPO-luciferase reporter, SteadyGlo, 24 h; inhibition, % at 12.6 µM; 360,000 compounds, 1.2% hits;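 active = mean replicate inhibition at least 60% with every replicate also reaching 60%; inconclusive = only one of the two criteria is met; inactive = mean below 60% and not all replicates reaching 60%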;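 also: luciferase light reporting Pax8 driven TPO promoter activity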
# LGR2 antag – blocks bursicon-induced cAMP signaling via Drosophila LGR2. HEK293 LGR2, CRE-luciferase, bursicon-stimulated, 4 h. inhibition, % at 9.99 µM. AID 720647. 380,000 compounds, 0.35% hits;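 active = drop in luminescence signal, shown as inhibition above about 50% in the replicate tests, limit read from the data, passing the limit was not always enough; inconclusive = probably only some replicates passing the limit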;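 also: agonist challenge used bursicon conditioned medium at about half maximal strength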
# EWS-Fli inh – blocks EWS/Fli oncoprotein-driven transcription. A673 NR0B1-luciferase reporter, viability-normalised. 350,000 compounds, 0.67% hits. AID 651661. inhibition, % at 12.6 µM;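 active = mean inhibition of at least 50% after viability correction, with every replicate also passing that limit; inconclusive = mean reaches 50% but only one of two replicates passes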;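 also: firefly luciferase signal divided by Alamar Blue viability fluorescence both relative to DMSO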
# TWEAK-Fn14 inh – TWEAK-Fn14 signaling inhibition | 360,000 compounds, 2% hits | inhibition, % at 10 µM | TWEAK-stimulated Fn14 reporter cells, luciferase luminescence, 8 h; in the data active = inhibition above about 50%
# TROY signal inh – inhibitors of TROY-dependent NF-kB signaling; inhibition, % at 10 µM; Q293 LMP1-TROYcd NF-kB luciferase reporter, 4 h; 360,000 compounds, 0.98% hits;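 active = compounds whose plate-normalised and pattern-corrected inhibition of the luciferase reporter signal at the single screening dose is 50% or more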
# A number is an active result; - = inactive; ? = inconclusive; . = no result shown.
SMILES,PAX8 reporter,LGR2 antag,EWS-Fli inh,TWEAK-Fn14 inh,TROY signal inh
Cc1noc(C)c1NC(=O)Nc1ccc2c(c1)C(=O)N([C@H](C)CO)C[C@H](C)[C@H](CN(C)CC1CCCCC1)O2,-,-,-,.,.
CCCCN(C=O)c1c(CC)nc2ccc(C(=O)Nc3cc(-c4ccccc4)ccc3OC)cn12,75,-,-,-,-
CN(C)/C=C1/Sc2ccccc2C1=O,-,.,.,-,-
O=C(C[C@H]1C=C[C@H](NC(=O)c2ccccn2)[C@@H](CO)O1)NCc1cccc(F)c1,-,-,-,.,.
COc1ccc(N(C(=O)c2ccco2)S(=O)(=O)c2cc(Cl)c(Cl)cc2Cl)cc1,.,.,.,-,54
CO[C@@H]1CN(C)C(=O)c2cc(NS(C)(=O)=O)ccc2OC[C@@H](C)N(C(=O)C2CCOCC2)C[C@@H]1C,.,-,-,.,.
COc1ccc(S(=O)(=O)N2c3ccc(F)cc3CCC2C)cc1 (configuration not stated),78,-,-,-,-
COc1ccccc1C(=O)NC(=S)Nc1ccc(Cc2ccncc2)cc1,-,-,-,-,61.8
Cc1noc(C)c1NC(=O)Nc1cccc2c1O[C@@H](CN(C)C(=O)Nc1c(C)noc1C)[C@H](C)CN([C@@H](C)CO)C2=O,-,-,-,.,.
CC1(C)CC(NC(=O)c2ccccc2)CC(C)(C)N1,-,-,-,-,-
Cc1ccc(S(=O)(=O)n2nc(OC(=O)c3ccccc3C)cc2N)cc1,-,-,-,57,-
CCC(=O)NNc1ncnc2c1cnn2-c1ccccc1,-,-,-,-,-
Cc1nc2ccc(NC(=O)c3cccc(S(=O)(=O)N(C)c4ccccc4)c3)cc2s1,.,.,.,72,60
COc1cc(C(=O)N/N=C(\c2ccccc2)c2ccccn2)cc(OC)c1OC,72,-,-,-,-
CCOC(=O)c1ccc(NC(=O)c2nc(S(=O)(=O)Cc3ccccc3)ncc2Cl)cc1,-,-,.,62.5,63.0
CC(C)c1ccc(CC(=O)N2CCC2(C)C(=O)Nc2ccc3c(c2)OCO3)cc1 (configuration not stated),-,-,-,-,-
CCNc1nc(NC(C)CC)nc(Oc2ccc(=O)[nH]n2)n1 (configuration not stated),.,-,-,87,-
O=C(C[C@@H]1C=C[C@H](NC(=O)CCN2CCCCC2)[C@@H](CO)O1)Nc1ccc(-c2ccccc2)cc1,-,-,-,.,.
O=C(N/N=C/c1cccc(O)c1)c1ccc2c(c1)OCCO2,-,-,-,69,-
CCc1ccc(/C=N/NC(=O)c2ccccn2)cc1,-,71,-,86,-
COc1ccc(S(=O)(=O)Nc2ccc3c(c2)C(=O)N([C@@H](C)CO)C[C@H](C)[C@@H](CN(C)C(=O)Nc2ccc(C(F)(F)F)cc2)OCCCC[C@H](C)O3)cc1,65,-,-,.,.
CCNC(=O)[C@@H]1[C@@H](CO)[C@@H]2Cn3c(ccc(-c4ccc(F)cc4)c3=O)[C@@H]2N1CC1CC1,-,-,-,.,.
CCCN1C[C@H](C)[C@H](OC)CN(C)C(=O)c2cc(NC(=O)c3cnccn3)ccc2OC[C@H]1C,.,-,-,.,.
CCN(CC)CCNC(=O)c1ccc(N2CCCCC2)c(NS(=O)(=O)c2ccc(C)cc2)c1,.,.,.,-,.
O=C(Cc1cccnc1)N[C@@H]1CC[C@H](CCNS(=O)(=O)c2ccccc2Cl)O[C@H]1CO,.,-,.,.,.
SMILES,PAX8 reporter,LGR2 antag,EWS-Fli inh,TWEAK-Fn14 inh,TROY signal inh
CNC[C@H]1Oc2ccc(NS(=O)(=O)c3ccc(OC)cc3)cc2CC(=O)N([C@H](C)CO)C[C@H]1C,-,-,-,.,.
O=C(CNC(=O)OCc1ccccc1)NCC(=O)NC(Cc1c[nH]c2ccccc12)C(=O)O (configuration not stated),-,-,-,-,51
COc1ccc(-c2ccc([C@H]3[C@@H](CO)N4C(=O)CN(Cc5ccccc5)C[C@@H]34)cc2)cc1,-,-,-,.,.
COC(=O)c1cc(OC)c(OC)cc1NC(=S)Nc1cc(Cl)ccc1OC,78,-,-,-,-
O=S(=O)(/C(=C/c1ccc(C(F)(F)F)cc1)c1nc2ccccc2[nH]1)c1ccccc1,115,?,.,63,-
CO[C@H]1CN(C)C(=O)c2cc(NS(=O)(=O)c3ccccc3C)ccc2OC[C@H](C)NC[C@@H]1C,.,-,-,.,.
Cc1nc(C)c(C(=O)N/N=C/c2cc(Br)ccc2O)s1,67,-,-,-,-
Cc1ccc(S(=O)(=O)NC(=O)c2cccc(Br)c2)cc1,-,-,.,84,-
CCc1ccn2cc(-c3ccc4c(c3)OCO4)nc2c1,80.2,97.3,83.1,-,65.6
Cc1ccsc1/C=N/NC(=O)c1ccc2c(c1)OCCO2,-,?,-,70,-
COc1ccc2[nH]c3c4c(ccc3c2c1)C(=O)C=CC4=O,-,-,-,72,-
O=C(C1CCOCC1)N1C[C@H]2[C@@H](c3ccccc31)[C@H](CO)N2Cc1ccccc1,-,-,-,.,.
CC(=O)c1cccc(-c2ccnc3c2CC(C(=O)NCc2ccc(F)c(F)c2)O3)c1 (configuration not stated),?,-,64.6,-,-
C=C1C(=O)O[C@H]2C1CC[C@@](C)(O)C13C=CC(C)(C21)C1(C3)C(=O)O[C@@H]2C3C(C)=CCC3[C@](C)(O)C[C@H](OC(C)=O)C21 (some centres not stated),87,-,-,-,-
C[C@@H]1CN([C@@H](C)CO)C(=O)Cc2cc(NS(=O)(=O)c3cn(C)cn3)ccc2O[C@H]1CN(C)C(=O)Nc1cccc2ccccc12,-,-,-,.,.
Cc1ccsc1/C=N\NC(=O)c1ccc2c(c1)OCO2,-,.,.,-,-
N#Cc1c(NC(=O)CSc2nc(N)cc(=O)[nH]2)sc2c1CCCCCC2,.,-,-,-,-
O=C(Nc1ccc(Cl)cc1)Nc1csc([N+](=O)[O-])c1,72,-,-,67,-
O=C(Nc1ccc2c(c1)OCCO2)c1cc2ccccc2o1,-,?,-,-,-
Cc1cc(C)cc(OCC(=O)Nc2cccc(-c3nnc(-c4ccco4)o3)c2)c1,.,-,.,68,57
CCC(=O)c1ccc(OCC(=O)Nc2cccc(S(=O)(=O)N3CCCCCC3)c2)cc1,-,-,-,54.5,-
C/C=C/c1ccc2c(c1)O[C@@H](CN(C)CC1CC1)[C@@H](C)CN([C@H](C)CO)S2(=O)=O,.,-,-,.,.
Cc1nc2cc(NC(=O)N3c4ccccc4CC3C)ccc2o1 (configuration not stated),.,-,-,-,-
Cc1ccc(C)c(S(=O)(=O)N2CCCCC2CCNC(=O)C(=O)NCc2ccncc2)c1 (configuration not stated),69,-,-,-,-
O=C(C[C@H]1CC[C@@H]2[C@H](COC[C@H](O)CN2CCc2ccccc2)O1)N1CCC(Cc2ccccc2)CC1,-,-,-,.,.
SMILES,PAX8 reporter,LGR2 antag,EWS-Fli inh,TWEAK-Fn14 inh,TROY signal inh
CN(C)CC#Cc1ccc([C@H]2[C@@H](CO)N3CCCCN(CC4CC4)C[C@H]23)cc1,-,-,-,.,.
CCS(=O)(=O)NCC[C@@H]1CC[C@@H](NC(=O)Nc2ccccc2)[C@H](CO)O1,-,-,-,.,.
COc1ccc(S(=O)(=O)N(C)C[C@H]2Oc3ccc(NC(=O)NC(C)C)cc3C(=O)N([C@@H](C)CO)C[C@H]2C)cc1,.,-,-,.,.
Cc1cc(-c2ccccc2)nc(N/N=C/c2ccc(O)cc2)n1,-,-,-,-,-
Cc1c(-c2ccccn2)c(=O)[nH]n1-c1ccc(F)cc1,-,-,-,51,-
O=C(NCCN1CCOCC1)c1ccc(Cl)c(S(=O)(=O)N2CCCCCC2)c1,.,.,.,66,.
COc1ccc2[nH]cc(C(=O)CCl)c2c1,-,-,-,57,-

# Source: PubChem (several laboratories)
